Shown are actives, neighbours in structure and some others; about 3.5% of the full set was active somewhere.
TEAD-YAP inh – TEAD-YAP interaction inhibition; HEK-TIYL cells, TEAD-Gal4/YAP UAS-luciferase luminescence; AID 1259422; hit rate 1.4% among 640,000; inhibition, % at 9.12 µM; in the data active = inhibition above about 32%;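 note: 0% = median of test compound wells and 100% = reference inhibitor wells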
FBW7 act – human FBW7 E3 ligase activation, primary screen. Q969H0. AlphaScreen FBW7–phospho-cyclin E peptide binding, activator screen. normalized activity (activation), % at 26.1 µM. hit rate 0.13% among 650,000. AID 1259310; in the data active = normalized activity above about 1.9%;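 note: purified mutant Fbw7 with reduced substrate affinity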
Target sequence (Q969H0 whole entry, looked up): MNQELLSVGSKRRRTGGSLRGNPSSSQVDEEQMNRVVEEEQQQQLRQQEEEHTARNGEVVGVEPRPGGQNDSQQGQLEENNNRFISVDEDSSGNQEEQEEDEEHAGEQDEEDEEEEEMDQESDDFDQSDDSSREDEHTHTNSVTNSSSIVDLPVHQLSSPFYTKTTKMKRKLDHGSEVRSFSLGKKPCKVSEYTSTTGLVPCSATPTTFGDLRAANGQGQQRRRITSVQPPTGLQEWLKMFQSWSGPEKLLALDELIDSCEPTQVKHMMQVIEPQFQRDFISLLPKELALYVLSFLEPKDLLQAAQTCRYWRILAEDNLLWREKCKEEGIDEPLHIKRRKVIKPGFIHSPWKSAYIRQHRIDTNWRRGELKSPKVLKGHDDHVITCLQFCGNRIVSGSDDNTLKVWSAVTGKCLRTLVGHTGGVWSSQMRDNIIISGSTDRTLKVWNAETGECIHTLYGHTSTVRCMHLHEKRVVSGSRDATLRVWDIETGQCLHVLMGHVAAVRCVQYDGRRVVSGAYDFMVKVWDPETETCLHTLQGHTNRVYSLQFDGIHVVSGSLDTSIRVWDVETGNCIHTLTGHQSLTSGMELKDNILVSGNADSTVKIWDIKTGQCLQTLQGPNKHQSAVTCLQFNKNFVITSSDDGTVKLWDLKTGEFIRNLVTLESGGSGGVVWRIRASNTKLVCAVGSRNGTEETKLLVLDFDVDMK
MITF inh – inhibitors of human MITF | O75030 | AlphaScreen MITF homodimerization, bead proximity signal | inhibition, % at 2.6 µM | hit rate 0.91% among 650,000 | AID 1259374; in the data active = inhibition above about 50%;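 note: 0% = vehicle wells with protein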
GPR151 activ – human GPR151 activation | AID 1508602 | hit rate 1% among 650,000 | Q8TDV0 | PathHunter beta-arrestin GPR151 cells, luminescence | activation, % at 11.2 µM; in the data active = activation above about 4.9%;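 note: 0% = median of compound wells and 100% = cells with positive control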
GPR151 confirm – confirmation of human GPR151 activators | shares compounds with GPR151 activ | GPR151 PathHunter beta-arrestin cells, luminescence, 90 min; % of EA-reagent control over plate median | activation, % at 11.2 µM | 6,700 tested, under 10 active;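 active = mean percent activation across replicates above the confirmation screen cutoff of 4.91%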
GPR119 counter – counter-screen for GPR151 activators: effect on human GPR119; shares compounds with GPR151 activ; GPR119 PathHunter beta-arrestin cells, luminescence, 90 min; 0 = compound-well median, 100 = enzyme-acceptor control; activation, % at 11.2 µM; hit rate 0.3% among 6,700; AID 1508611;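 active = mean percent activation in the counterscreen above 29.09%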;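 note: counterscreen on off-target GPR119 to flag nonselective hits from the GPR151 activator screen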
Starred values were filed as active, the others as inactive; nt = no result given.

SMILES	TEAD-YAP inh	FBW7 act	MITF inh	GPR151 activ	GPR151 confirm	GPR119 counter
CCc1cc2ccccc2nc1SCC(=O)Nc1nnc(C)s1	-1	0	2	1	nt	nt
CCN(Cc1ccccc1)S(=O)(=O)c1cc2c(cc1Cl)NC(=O)CO2	4	0	11	-1	nt	nt
O=C(Nc1c2c(nn1-c1ccc(F)cc1)CS(=O)(=O)C2)c1c(F)cccc1F	3	0	8	-2	nt	nt
Cc1nc2ccccn2c1C(=O)NCCCN1CCOCC1	1	0	-3	4.9*	0	1
O=C(O)CN(Cc1ccc(Cl)cc1)S(=O)(=O)c1ccc(Cl)cc1	3	0	-8	5.1*	0	-6
CCCS(=O)(=O)N1CCN(Cc2ccc(OC)c(Br)c2)CC1	6	0	11	1	nt	nt
CC(C)(C)NC(=O)CN1C(=O)[C@H]2CCCN2C(=O)c2ccccc21	-9	0	2	0	nt	nt
COc1ccc(OCC#CCNC(C)(C)C)cc1	5	0	9	8.7*	1	-6
CCN1CCN(C2CCN(Cc3ccccc3C)CC2)CC1	-3	0	14	0	nt	nt
COc1cccc(S(=O)(=O)N2CCC(c3nc(-c4cccs4)no3)CC2)c1	-5	1	17	8.3*	0	4
c1ccc(OCCNc2nc(NCc3ccc4c(c3)OCO4)nc3c2ncn3-c2ccsc2)cc1	0	0	10	-1	nt	nt
CCOC(=O)N1CCC(Nc2nncc(-c3ccc(OC)cc3)n2)CC1	11	0	-3	10*	0	1
Cc1cc(C)n(CC(=O)NNC(=O)CCc2nc3ccccc3s2)n1	-4	0	6	1	nt	nt
CN1CCN(C(=O)c2ccc(-c3ncc(C(=O)Nc4ccccc4)s3)cc2)CC1	0	0	11	-1	nt	nt
Cc1ccc(CN2CCN(CC3CC=CCC3)CC2)cc1 (centres undefined)	3	0	22	0	nt	nt
COCCCN1C(=O)c2[nH]nc(-c3ccccc3O)c2C1c1ccc(Cl)cc1 (centres undefined)	12	0	0	0	nt	nt
COCCN1C(=O)CC(NNC(=O)c2ccc(Cl)cc2Cl)C1=O (centres undefined)	-3	0	4	0	nt	nt
COc1ccc(CCNC(=O)c2cnc(Nc3nccc4ccccc34)s2)cc1	0	0	18	5.8*	0	-8
N#CC1=C(N)N(c2ccc(F)cc2)C2=C(C(=O)CCC2)C1c1ccc(F)cc1 (centres undefined)	-1	0	8	0	nt	nt
O=c1cc(-c2ccc(O)cc2)oc2cc(O[C@@H]3O[C@H](CO)[C@@H](O)[C@H](O)[C@H]3O[C@@H]3OC[C@](O)(CO)[C@H]3O)cc(O)c12	11	0	19	8.2*	0	9
Cc1cccc(CSc2nc(=O)n3ccccc3n2)c1	-10	0	-7	5.2*	-1	0
CCc1ccccc1NC(=O)CN(Cc1ccccc1)S(=O)(=O)c1ccc(Br)cc1	1	1	1	6.6*	1	7
CC(C)CCNC(=O)c1ccc(N(Cc2ccccc2Cl)S(C)(=O)=O)cc1	-2	0	24	7.9*	0	-7
CN(CCCNC(=O)CCn1c(=O)c2cccn2c2cccnc21)C1CCCCC1	1	0	-3	5.3*	1	-6
O=C(Cc1cccc(F)c1)N1CCC(O)(c2ccccn2)CC1	0	0	-4	0	nt	nt
SMILES	TEAD-YAP inh	FBW7 act	MITF inh	GPR151 activ	GPR151 confirm	GPR119 counter
Cc1ccc(NC(=O)NC2(C(=O)NCc3ccncc3)CCCCC2)cc1	-12	0	-11	5.4*	-1	2
Oc1ccc(CCNc2nc(Nc3ccc(-n4ccnc4)cc3)nc3c2ncn3-c2ccccc2)cc1	16	0	3	0	nt	nt
COc1cc(OC)cc(-n2nc(C(=O)Nc3cc(OC)c(OC)c(OC)c3)c3ccccc3c2=O)c1	-16	0	-6	-1	nt	nt
COc1ccc(C2C(C(=O)OCC(C)C)=C(C)NC3=C2C(=O)CC(c2ccc(Cl)cc2)C3)cc1 (centres undefined)	6	1	-13	5.5*	1	4
O=C1CC(C(=O)Nc2nc3ccc(Cl)cc3s2)c2ccccc21 (centres undefined)	-2	0	-1	2	nt	nt
Cc1c(C(=O)N2CCCC2)sc2ncn(Cc3ccccc3F)c(=O)c12	7	0	2	5.3*	1	16
O=C(CCN1C(=O)c2cccc([N+](=O)[O-])c2C1=O)Nc1cccc(C(F)(F)F)c1	6	0	2	-1	nt	nt
CCOC(=O)c1c(NC(=O)c2cc(-c3cc(C)ccc3C)nc3ccccc23)sc2c1CCCC2	-5	0	-16	-1	nt	nt
COCCCNC(=O)COc1ccc(C)c(C)c1	1	1	5	10*	0	-15
O=C(COc1cccc(Cl)c1Cl)c1ccc[nH]1	-9	0	0	9.9*	0	-12
NC(=O)Cn1cnc2scc(-c3cccc([N+](=O)[O-])c3)c2c1=O	-15	0	0	0	nt	nt
O=C(Nc1ccc(Cl)cc1)c1nn2cccnc2c1Cl	-66	0	5	0	nt	nt
O=c1oc2ccc(Br)cc2cc1-c1nnc(Nc2ccc(Cl)cc2Cl)s1	-2	0	-2	1	nt	nt
O=C(Nc1cccnc1)c1cccc(Cl)c1Cl	-4	0	11	-1	nt	nt
Oc1ccc(Cl)cc1/C=N\Nc1nncc(-c2ccccc2)n1	-5	0	-5	7.4*	0	-8
O=c1c(CN2CCSCC2)coc2ccccc12	3	1	14	0	nt	nt
COc1ccccc1NS(=O)(=O)c1cccc(C(F)(F)F)c1	3	0	-6	6.8*	0	10
Cc1ccc(-c2nc3cc(Cl)ccc3o2)cc1NC(=O)C(C)C	-5	0	-28	0	nt	nt
Cc1cc(-c2nnc(CCC(=O)N(C)C(C)c3ccc4c(c3)OCCO4)o2)c(C)o1 (centres undefined)	-42	0	-7	-1	nt	nt
COc1ccc(OC)c(N2C(=O)NC(=O)/C(=C/c3cccs3)C2=O)c1	-3	0	-2	1	nt	nt
CCC(C)(C)NS(=O)(=O)c1cc(Br)cnc1N	-3	0	3	6.0*	0	9
COc1ccccc1/C=N/N=C1/NC(=O)C(CC(=O)Nc2cccc(C(C)=O)c2)S1 (centres undefined)	-6	0	-5	12*	1	20
CCOc1ccccc1NC(=O)C1=C(C)NC(=S)NC1c1cccc2ccccc12 (centres undefined)	-7	0	-5	1	nt	nt
Cc1nnc(SCC(=O)N2CCN(c3ccccc3)CC2)s1	1	0	10	6.4*	1	10
O=C(COc1ccccc1)N1C(=O)c2ccccc2S1(=O)=O	2	0	10	5.2*	1	2

Screening data from PubChem.
